{"source": "paper PMC11006913", "assay_in_all_cases": "PBM; 200 nM protein, PBS", "details_in_all_cases": "dsDNA, one strand shown", "key": {"HOXC10 [1]": {"biological_target": "HOXC10 (Homo sapiens, UniProt Q9NYD6 254-340)", "sequence (Q9NYD6 254-340)": "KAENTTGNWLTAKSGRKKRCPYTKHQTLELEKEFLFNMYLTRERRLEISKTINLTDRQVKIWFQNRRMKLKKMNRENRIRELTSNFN"}, "HOXC10 [2]": {"biological_target": "HOXC10 (Homo sapiens, UniProt Q9NYD6 254-340, K271E)", "sequence (Q9NYD6 254-340 K271E)": "as the sequence (Q9NYD6 254-340) above, with K18E counted along it"}, "ALX4": {"biological_target": "ALX4 (Homo sapiens, UniProt Q9H161 200-286)", "sequence (Q9H161 200-286)": "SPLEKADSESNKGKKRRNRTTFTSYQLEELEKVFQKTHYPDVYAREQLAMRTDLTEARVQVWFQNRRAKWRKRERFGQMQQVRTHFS"}, "MSX2 [3]": {"biological_target": "MSX2 (Homo sapiens, UniProt P35548 130-214)", "sequence (P35548 130-214)": "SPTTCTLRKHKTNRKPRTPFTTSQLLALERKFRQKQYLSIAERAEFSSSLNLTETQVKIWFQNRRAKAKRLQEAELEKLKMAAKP"}, "MSX2 [4]": {"biological_target": "MSX2 (Homo sapiens, UniProt P35548 130-214, F161Y)", "sequence (P35548 130-214 F161Y)": "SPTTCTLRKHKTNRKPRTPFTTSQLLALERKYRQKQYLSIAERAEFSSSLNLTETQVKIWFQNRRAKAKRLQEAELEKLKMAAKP"}}}
{"sequence": "CCCGAGAC", "values": [{"measurement": "binding signal", "setting": "HOXC10 [1]", "value": "9.98 upbm affinity estimate (log intensity, higher = more binding, comparable within an allelic series)"}, {"measurement": "binding signal", "setting": "HOXC10 [2]", "value": "9.98 upbm affinity estimate (log intensity, higher = more binding, comparable within an allelic series)"}]}
{"sequence": "GACGATTA", "values": [{"measurement": "binding signal", "setting": "HOXC10 [1]", "value": "11.2 upbm affinity estimate (log intensity, higher = more binding, comparable within an allelic series)"}, {"measurement": "binding signal", "setting": "HOXC10 [2]", "value": "11.1 upbm affinity estimate (log intensity, higher = more binding, comparable within an allelic series)"}]}
{"sequence": "ATCATACA", "values": [{"measurement": "binding signal", "setting": "HOXC10 [1]", "value": "10.9 upbm affinity estimate (log intensity, higher = more binding, comparable within an allelic series)"}, {"measurement": "binding signal", "setting": "HOXC10 [2]", "value": "10.8 upbm affinity estimate (log intensity, higher = more binding, comparable within an allelic series)"}]}
{"sequence": "GACTGGGC", "values": [{"measurement": "binding signal", "setting": "HOXC10 [1]", "value": "9.98 upbm affinity estimate (log intensity, higher = more binding, comparable within an allelic series)"}, {"measurement": "binding signal", "setting": "HOXC10 [2]", "value": "10 upbm affinity estimate (log intensity, higher = more binding, comparable within an allelic series)"}]}
{"sequence": "CTCCTCTC", "values": [{"measurement": "binding signal", "setting": "HOXC10 [1]", "value": "10 upbm affinity estimate (log intensity, higher = more binding, comparable within an allelic series)"}, {"measurement": "binding signal", "setting": "HOXC10 [2]", "value": "10 upbm affinity estimate (log intensity, higher = more binding, comparable within an allelic series)"}]}
{"sequence": "AGAAAAAG", "values": [{"measurement": "binding signal", "setting": "HOXC10 [1]", "value": "10 upbm affinity estimate (log intensity, higher = more binding, comparable within an allelic series)"}, {"measurement": "binding signal", "setting": "HOXC10 [2]", "value": "10.1 upbm affinity estimate (log intensity, higher = more binding, comparable within an allelic series)"}]}
{"sequence": "AGCTCTGC", "values": [{"measurement": "binding signal", "setting": "HOXC10 [1]", "value": "9.99 upbm affinity estimate (log intensity, higher = more binding, comparable within an allelic series)"}, {"measurement": "binding signal", "setting": "HOXC10 [2]", "value": "9.97 upbm affinity estimate (log intensity, higher = more binding, comparable within an allelic series)"}]}
{"sequence": "CTCAGGAA", "values": [{"measurement": "binding signal", "setting": "HOXC10 [1]", "value": "10.1 upbm affinity estimate (log intensity, higher = more binding, comparable within an allelic series)"}, {"measurement": "binding signal", "setting": "HOXC10 [2]", "value": "10 upbm affinity estimate (log intensity, higher = more binding, comparable within an allelic series)"}]}
{"sequence": "AGCTGGGC", "values": [{"measurement": "binding signal", "setting": "HOXC10 [1]", "value": "10 upbm affinity estimate (log intensity, higher = more binding, comparable within an allelic series)"}, {"measurement": "binding signal", "setting": "HOXC10 [2]", "value": "10 upbm affinity estimate (log intensity, higher = more binding, comparable within an allelic series)"}]}
{"sequence": "AGGAGTGG", "values": [{"measurement": "binding signal", "setting": "HOXC10 [1]", "value": "9.97 upbm affinity estimate (log intensity, higher = more binding, comparable within an allelic series)"}, {"measurement": "binding signal", "setting": "HOXC10 [2]", "value": "9.99 upbm affinity estimate (log intensity, higher = more binding, comparable within an allelic series)"}]}
{"sequence": "CGCCCCGA", "values": [{"measurement": "binding signal", "setting": "HOXC10 [1]", "value": "10.1 upbm affinity estimate (log intensity, higher = more binding, comparable within an allelic series)"}, {"measurement": "binding signal", "setting": "HOXC10 [2]", "value": "9.97 upbm affinity estimate (log intensity, higher = more binding, comparable within an allelic series)"}]}
{"sequence": "CAGAGGGA", "values": [{"measurement": "binding signal", "setting": "HOXC10 [1]", "value": "10.1 upbm affinity estimate (log intensity, higher = more binding, comparable within an allelic series)"}, {"measurement": "binding signal", "setting": "HOXC10 [2]", "value": "10.1 upbm affinity estimate (log intensity, higher = more binding, comparable within an allelic series)"}]}
{"sequence": "ACGAAGCT", "values": [{"measurement": "binding signal", "setting": "HOXC10 [1]", "value": "10 upbm affinity estimate (log intensity, higher = more binding, comparable within an allelic series)"}, {"measurement": "binding signal", "setting": "HOXC10 [2]", "value": "10.1 upbm affinity estimate (log intensity, higher = more binding, comparable within an allelic series)"}]}
{"sequence": "CATTACCG", "values": [{"measurement": "binding signal", "setting": "ALX4", "value": "11.2 upbm affinity estimate (log intensity, higher = more binding, comparable within an allelic series)"}]}
{"sequence": "TAACGAAA", "values": [{"measurement": "binding signal", "setting": "ALX4", "value": "10.6 upbm affinity estimate (log intensity, higher = more binding, comparable within an allelic series)"}]}
{"sequence": "ATGAATTG", "values": [{"measurement": "binding signal", "setting": "ALX4", "value": "11 upbm affinity estimate (log intensity, higher = more binding, comparable within an allelic series)"}]}
{"sequence": "ATATTTAG", "values": [{"measurement": "binding signal", "setting": "ALX4", "value": "10.9 upbm affinity estimate (log intensity, higher = more binding, comparable within an allelic series)"}]}
{"sequence": "AGTTAGTG", "values": [{"measurement": "binding signal", "setting": "ALX4", "value": "10.4 upbm affinity estimate (log intensity, higher = more binding, comparable within an allelic series)"}]}
{"sequence": "TACTTAGA", "values": [{"measurement": "binding signal", "setting": "HOXC10 [1]", "value": "10.8 upbm affinity estimate (log intensity, higher = more binding, comparable within an allelic series)"}, {"measurement": "binding signal", "setting": "MSX2 [3]", "value": "11.1 upbm affinity estimate (log intensity, higher = more binding, comparable within an allelic series)"}, {"measurement": "binding signal", "setting": "MSX2 [4]", "value": "10.9 upbm affinity estimate (log intensity, higher = more binding, comparable within an allelic series)"}]}
